According to PubChem BioAssay (NCI):
This is part of a sample that, as a whole, favours compounds with a hit. Of some 83,000 tested, about 20% had one in any assay.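 Cells were grown in 96-well plates and exposed to the test compound at a single concentration for 48 hours; results are reported as percent growth, with values below 10 considered active.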 Values without a mark were called inactive. Activity calls are given as the source filed them.

Experiments:
Assay in all cases: NCI-60 one-dose screen, 48 h (100 = growth as untreated, 0 = no growth, -100 = all killed)
Settings in all cases: 10 µM unless noted
[1] = system: SR leukemia
[2] = system: RPMI-8226 leukemia
[3] = system: OVCAR-8 ovarian
[4] = system: OVCAR-5 ovarian
[5] = system: SK-OV-3 ovarian
[6] = system: OVCAR-3 ovarian
[7] = system: HS 578T breast
[8] = system: NCI/ADR-RES ovarian
[9] = system: T-47D breast
[10] = system: BT-549 breast
[11] = system: MDA-MB-435 melanoma
[12] = system: SW-620 colon
[13] = system: MCF7 breast
[14] = system: HCT-116 colon
[15] = system: KM12 colon
[16] = system: IGROV1 ovarian
[17] = system: HCC-2998 colon
[18] = system: OVCAR-4 ovarian

Structure (SMILES)	growth [1]	growth [2]	growth [3]	growth [4]	growth [5]	growth [6]	growth [7]	growth [8]	growth [9]	growth [10]	growth [11]	growth [12]	growth [13]	growth [14]	growth [15]	growth [16]	growth [17]	growth [18]
OC1CSSC1Cn1cnc2c(Nc3ccc(OCc4cccc(F)c4)c(Cl)c3)ncnc21 (stereo not given)	-29.9% (active)	-37.5% (active)	37.4%	41%	-8.67% (active)	-70.2% (active)	59.2%	1.93% (active)	19.8%	52.9%	-77.1% (active)	-20.3% (active)	-60.1% (active)	-33.1% (active)	-60.3% (active)			
Cn1c(C#N)ccc1-c1ccc(F)c(NC(=O)c2ccc(F)cc2)c1	29.4%	70.1%	95.4%	85.4%	80%	77%	71.5%	76.9%	60.4%	80%	-11.2% (active)	44.9%	49.4%	77.4%	60.9%	74.2%	90.5%	
COc1ccc(/C=C2\c3cc(OC)c(OC)c(OC)c3CC[C@@H]2O)cc1F	3.9% (active)	28.1%	25.4%	76.2%	22.4%	4.82% (active)	37.3%	8.8% (active)	43.6%	23%	-35.6% (active)	28%	18.4%	8.9% (active)	22.9%	43%	35.7%	
N#CSc1c[nH]c2ccc(/C=C/C(=O)/C=C(O)/C=C/c3ccc4[nH]cc(SC#N)c4c3)cc12	2.57% (active)	3.93% (active)	9.71% (active)	67.4%	100%	18.3%	51.7%	46.4%	19.4%	15.7%	-2.07% (active)		10.5%	9.39% (active)	24.9%	3.73% (active)	46.3%	
COc1ccc(C2[C@@H](c3ccccc3)C(=O)N2c2cc(OC)c(OC)c(OC)c2)cc1F (stereo not given in full)	-6.55% (active)	6.59% (active)	1.85% (active)	65.1%	4.86% (active)	9.25% (active)	31.3%	11.9%	61.7%	-2.79% (active)	-23% (active)	24.2%	12.5%	3.36% (active)	13.2%	18.8%	15.1%	
CCn1cc(C(=O)N/N=C/c2ccccc2)c(=O)c2cc(F)c(N3CCNC(C)C3)c(F)c21 (stereo not given)	-14.6% (active)	-42.4% (active)	28.4%	67%	104%	-75% (active)	69.7%	56%	63.6%	77.8%	-88.1% (active)	-81.1% (active)	-84.4% (active)	57.6%	-89.4% (active)	58%	-82.9% (active)	
O=C1/C(=C/c2ccccn2)SC(=S)N1N1CCOCC1	108%	105%	98.9%	97.9%	101%	99.5%	96.7%	104%	99.4%	99.9%	103%		87.4%	104%	103%	94.1%	97.7%	
Cc1cccc(NC(=O)N/C(N)=N/c2nc3ccccc3s2)c1	27.1%	26.4%	35.5%	56.4%	35.2%	8.85% (active)	23.8%	15%	35.5%	57.2%		34.3%	21.9%	23.8%	25.1%	36.9%	56.4%	
Cc1cccc(N2C(=O)/C(=C/C(Cl)=C/c3ccc([N+](=O)[O-])cc3)SC2=S)c1C	2.55% (active)	-13.1% (active)	9.93% (active)	22.8%	72.7%	-21.4% (active)	27.8%	7.84% (active)	5.42% (active)	3.15% (active)	10.4%	0.401% (active)	15.2%	-38.8% (active)	19.3%	-40.5% (active)	42%	
O=CN1N=C(c2cccc(Nc3ccnc4cc(Cl)ccc34)c2)CC1c1ccc(Cl)cc1 (stereo not given)	8.98% (active)	32.9%	43.7%	58.7%	24.1%	-17% (active)	1.82% (active)	5.69% (active)	43.3%	8.58% (active)	-38.3% (active)	23.4%	14.6%	1% (active)	28.1%	38.7%	44.3%	
COCCn1cc(-c2nc(-c3c[nH]c4ncccc34)cs2)c2ccccc21	18.4%	43.3%	81%	43.7%	54.8%	13.6%	47.4%	69.1%	4.79% (active)	43.2%	7.74% (active)	68.6%	9.03% (active)	66.5%	16.4%	36%	34.4%	
CC1(C)N=C(N)N=C(N)N1c1cc(Cl)ccc1Cl	67%	107%	85.5%	59.2%	97.2%	115%	101%	67.8%	95.2%	85.2%		42.2%	65.7%	36.8%	94%	68.4%	94.8%	
Fc1ccc(/C=C/[C@@H]2C[C@@H](F)CCO2)cc1	61.1%	67.6%	98.4%	89.7%	102%	113%	84.8%	103%	101%	100%	97.9%	90.2%	91.3%	82.2%	105%	103%	60.6%	
O=C(Nc1cc(Cl)cc(Cl)c1)Oc1c(Cl)c(Cl)c(Cl)c(Cl)c1Cl	64.5%	37%	78.1%	87.3%	77.2%	54.9%	63.5%	77.5%	77.5%	74.9%	75.9%	88.3%	83%	62.1%	83.3%	79.2%	93.4%	
COC(=O)c1ccc2cc(OC)c(OC)cc2c1	91.5%	101%	104%	101%	118%	112%	105%		96.1%	90.5%	98.8%	99%	92.2%	95.6%	108%		98.8%	113%
C(=C(\C1=NCCN1)n1ccc2ccccc21)/c1ccccc1	95.9%	100%	97%	92.6%	105%	104%	88.6%	97.6%	90.3%	107%	97.7%	89.8%	84.5%	94%	99.4%	93.4%		
Cc1nc2ccccc2c(/C=C/c2ccc(F)cc2)c1C(=O)/C=C/c1ccccc1	8.92% (active)	1.46% (active)	2.09% (active)	-22% (active)	56%	-15.4% (active)	22.4%		10.9%	30.7%	-9.7% (active)	-1.98% (active)	11.4%	-69.9% (active)	11.9%	13.6%	22%	
